Apoferritin bind: binds horse apoferritin like a general anesthetic | P02791 | apoferritin/1-aminoanthracene competitive binding, fluorescence | Potency, µM (series often up to 77.5 µM), usual class: inhibitors | 350,000 tested, 0.074% active; further: nearly all actives have a fitted effect of over 20% in size
Target sequence (P02791 2-175 limits assumed): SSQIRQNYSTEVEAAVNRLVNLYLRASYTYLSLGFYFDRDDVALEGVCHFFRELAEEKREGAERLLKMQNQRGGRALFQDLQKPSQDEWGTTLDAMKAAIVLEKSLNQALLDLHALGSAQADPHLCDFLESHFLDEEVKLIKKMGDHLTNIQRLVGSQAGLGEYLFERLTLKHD
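Probe: 1-aminoanthracene (50% saturated, PBS). Protein: horse-spleen apoferritin, 10 uM. Incubation: 10 min, room temperature. Detection: 380 nm excitation, 535 nm emission. Analysis: normalized response, four-parameter Hill.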
mIDH1 inhibitor: blocks human mutant IDH1 R132H enzyme; O75874; IDH1-R132H enzyme, NADPH consumption, diaphorase/resazurin fluorescence; Potency, µM (series often up to 76.6 µM), hits mostly inhibitors; 390,000 tested, 0.093% active; AID 602179; further: nearly all actives have a fitted effect of over 65% in size
Target sequence (O75874 whole entry R132H, stated change not applied): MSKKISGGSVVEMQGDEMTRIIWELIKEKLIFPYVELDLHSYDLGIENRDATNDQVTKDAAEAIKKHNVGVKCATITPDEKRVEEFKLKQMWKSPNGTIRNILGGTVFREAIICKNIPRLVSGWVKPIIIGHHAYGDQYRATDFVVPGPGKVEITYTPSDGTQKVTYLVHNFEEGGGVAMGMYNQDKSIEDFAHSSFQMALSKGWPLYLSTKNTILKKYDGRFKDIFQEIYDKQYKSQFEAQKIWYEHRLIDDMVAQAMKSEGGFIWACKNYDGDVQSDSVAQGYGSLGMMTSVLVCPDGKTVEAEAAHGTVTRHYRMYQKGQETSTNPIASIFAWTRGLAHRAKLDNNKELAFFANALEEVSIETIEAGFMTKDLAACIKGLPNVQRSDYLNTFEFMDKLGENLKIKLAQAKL
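IDH1-R132H (0.5 ug/mL) preincubated 30 min with compound, then NADPH (0.016 mM) and alpha-KG (2 mM) added; 80 min at RT, pH 7.5. Remaining NADPH coupled via diaphorase/resazurin to fluorescence (540/590 nm); concentration-response curves normalized to no-enzyme control.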
A549 tox: A549 cytotoxicity, counter-screen for Nrf2 inhibitors; 390,000 tested, 0.16% active; A549 ARE-Fluc cells, CellTiter-Fluor viability, 18-24 h; Potency, µM (series often up to 46 µM), hits mostly inhibitors
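A549 ARE_Fluc cells in 5% FBS OPTI-MEM were exposed to compounds in concentration-response for 18-24 h at 37 deg C. Viability was read by CellTiter-Fluor fluorescence (Ex 405/Em 525) after 30 min, before the luciferase read.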
Nrf2 ARE act: Nrf2 pathway activation; AREc32 ARE-luciferase reporter (MCF7-derived line), luminescence, 24 h; Potency, µM (doses to about 46.1 µM), actives largely listed as activators; 410,000 tested, 0.31% active; further: nearly all actives have a fitted effect of over 65% in size
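Steps: seed AREc32_Fluc cells (1000/well, 5% FBS OPTI-MEM); incubate overnight at 37 deg C; add 23 nL compound; incubate 24 hr; add Steady-Glo; hold 30 min RT; read luminescence.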
Giardia kill: kills Giardia lamblia | activity change, % at 7.66 µM, hits read low | Giardia lamblia trophozoite viability | 340,000 tested, 0.15% active; in the data active means activity change below about -80%; inconclusive means between about -30% and that limit;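 further: parasites exposed to compound for two days anaerobically before the ATP read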
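Giardia lamblia trophozoites (100 cells/well) were incubated with compounds for 48 h at 37 deg C under anaerobic conditions. Viability was read as ATP content by one-step luminescence after 15-30 min at room temperature.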
Nrf2 inh: inhibitors of Nrf2 signaling; Potency, µM (top dose mostly 46 µM), most hits filed as inhibitors; A549 ARE-Fluc reporter, luciferase luminescence, 18-24 h; 360,000 tested, 2.1% active; further: nearly all actives have a fitted effect of over 60% in size
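Nrf2 function is reported as luminescence of an ARE-controlled luciferase in A549 cells. Compounds were tested at several concentrations, and a CellTiter-Fluor read on the same wells flagged cytotoxicity.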
Numbers stand for hits; [ ] = remark or other dose. The list is not random: actives were taken first. Their share in the collection is about 2.3%. Unless noted, the call rests on the fitted dose curve; in most records, active means well fitted curve in the direction sought with a large enough effect; inconclusive means small, poorly fitted or top-dose-only effect, or another doubt; inactive means no such curve, though single readings can be large; an effect the other way counts as inactive or inconclusive.

Screening N#Cc1ccc(CSc2nnc(-c3ccc(Br)cc3)o2)cc1 returned Apoferritin bind inactive, mIDH1 inhibitor inactive, A549 tox inactive, Nrf2 ARE act inactive and Nrf2 inh inactive.
Screening CCCCNC(=O)CNC(=S)N(Cc1ccccc1)Cc1cccs1 returned Apoferritin bind inactive, mIDH1 inhibitor inactive, A549 tox inactive, Nrf2 ARE act inactive, Giardia kill inactive and Nrf2 inh 23µM.
`COc1ccc(CNC(=O)c2sc3nc4c(c(C(F)(F)F)c3c2N)CCC4)cc1OC` gave Apoferritin bind inactive, mIDH1 inhibitor inactive, A549 tox inactive, Nrf2 ARE act inactive, Giardia kill inactive and Nrf2 inh 23µM.
Screening COc1ccc(N2CCN(CCCNC(=O)C3CCC(CNc4nc(=S)[nH]c5ccccc45)CC3)CC2)cc1 (configuration not stated) returned Apoferritin bind inactive, mIDH1 inhibitor inactive, A549 tox inconclusive, Nrf2 ARE act inactive, Giardia kill inactive and Nrf2 inh 6.5µM.
`COc1cc2nc(NC(=O)c3ccc(F)cc3Cl)sc(=O)c2cc1OC` gave Apoferritin bind inactive, mIDH1 inhibitor inactive, A549 tox inactive, Nrf2 ARE act inactive, Giardia kill inactive and Nrf2 inh 6.51µM.
Screening COc1cc(Cl)c(NC(=O)CN(C)S(=O)(=O)c2ccc3[nH]c4c(c3c2)CCCC4)c(OC)c1 returned Apoferritin bind inactive, mIDH1 inhibitor inactive, A549 tox inactive, Nrf2 ARE act inactive and Nrf2 inh 23.1µM.
Cc1ccccc1OCC(=O)N/N=C/c1cc2ccccc2nc1Cl was read as Apoferritin bind inactive, mIDH1 inhibitor inactive, A549 tox inactive, Nrf2 ARE act inactive, Giardia kill inactive and Nrf2 inh 18.4µM.
Screening CCOC(=O)C1=C(C)NC2=C(C(=O)c3ccccc32)C1c1ccc([N+](=O)[O-])o1 (configuration not stated) returned Apoferritin bind inactive, mIDH1 inhibitor inactive, A549 tox inactive, Nrf2 ARE act 14µM, Giardia kill -95 and Nrf2 inh inactive.
`C/C(=N\NC(=O)C1CC1)c1ccc(OC(F)F)cc1OC(F)F` gave Apoferritin bind inactive, mIDH1 inhibitor inactive, A549 tox inactive, Nrf2 ARE act inactive, Giardia kill inactive and Nrf2 inh inactive.
`CCc1ccc(S(=O)(=O)NCc2ccc(C(=O)NCCN(Cc3ccccc3)C(C)C)cc2)cc1` gave Nrf2 ARE act inactive.
For COc1cc(OC)c(NC(=O)c2nnn(Cc3ccc(C)cc3)c2N)cc1Cl the results were Apoferritin bind inactive, mIDH1 inhibitor inactive, A549 tox inactive, Nrf2 ARE act inactive and Nrf2 inh inactive.
`C=CC[C@H](CC(=O)N(CCO)Cc1ccccc1)C(=O)N[C@@H](COC(=O)[C@@H](CC=C)CC(=O)OC(C)(C)C)Cc1c[nH]c2ccccc12` gave mIDH1 inhibitor inactive, A549 tox inconclusive, Nrf2 ARE act inactive, Giardia kill inactive and Nrf2 inh 21µM.
Cc1cc2c(s1)c1cnn(Cc3ccc(-n4cncn4)cc3)c(=O)c1n2C was read as A549 tox inactive and Nrf2 inh inactive.
Brc1ccc(-c2csc(/N=C/N3CCCC3)n2)cc1 was read as Apoferritin bind inactive, mIDH1 inhibitor inactive, A549 tox inactive, Nrf2 ARE act inactive, Giardia kill inactive and Nrf2 inh 12µM.
`CCNc1nc(C#N)nc(N2CCOCC2)n1` gave A549 tox inactive, Giardia kill inactive and Nrf2 inh 16.4µM.
Screening C[C@]12CCC(=O)C=C1CCC1C2C(O)C[C@]2(C)C1CC[C@]2(O)C(=O)COC(=O)CCC(=O)O (some centres not stated) returned Apoferritin bind inactive.
`O=C(CN(C1CCCCC1)S(=O)(=O)c1ccc(F)cc1)NCC1CCCO1` (configuration not stated) gave mIDH1 inhibitor inactive, A549 tox inconclusive, Nrf2 ARE act inconclusive, Giardia kill -84.1 and Nrf2 inh inactive.
Screening O=C(Nc1cc(C(F)(F)F)ccc1Cl)C(O)Cc1ccccc1 (configuration not stated) returned A549 tox inactive and Nrf2 inh inactive.
Screening Cc1cc(SCC(=O)N/N=C/c2ccc(O)cc2O)c(C)cc1Br returned Apoferritin bind inconclusive, mIDH1 inhibitor inactive, A549 tox inactive, Nrf2 ARE act inactive, Giardia kill inactive and Nrf2 inh 15µM.
Screening CCCCCCCCCS(=O)(=O)N/N=C/c1cccc([N+](=O)[O-])c1 returned Apoferritin bind 7.1µM, mIDH1 inhibitor inactive, A549 tox inactive, Nrf2 ARE act inactive, Giardia kill inactive and Nrf2 inh inconclusive.
For CNc1cc2c(cc1S(=O)(=O)Nc1ccc(C)c(C)c1)CCC(=O)N2 the results were A549 tox inactive and Nrf2 inh inconclusive.
`O=C(Nc1c(-c2ccc(F)cc2)nc2ccccn12)c1ccccc1F` gave Apoferritin bind inactive, mIDH1 inhibitor inactive, A549 tox inactive, Nrf2 ARE act inactive and Nrf2 inh inactive[9.27 µM].
`O=C(Nc1cc(-c2nc3ccccc3o2)ccc1Cl)c1sc2c([N+](=O)[O-])cccc2c1Cl` gave Apoferritin bind inactive, mIDH1 inhibitor inactive, A549 tox inactive, Nrf2 ARE act inactive and Nrf2 inh inactive.
CC(=O)c1ccc(Nc2cc(C)nc3nc(Cc4ccccc4)nn23)cc1 was read as Apoferritin bind inactive, mIDH1 inhibitor inactive, A549 tox inactive, Nrf2 ARE act inactive and Nrf2 inh inactive.
Screening CC(C)(C)OC(=O)NCCCCCNC(=O)c1[nH]cnc1C(=O)Nc1cccc(Cl)c1 returned mIDH1 inhibitor inactive, A549 tox inconclusive, Nrf2 ARE act inactive, Giardia kill inactive and Nrf2 inh 21µM.
O=C(Nc1ccc(N2CCN(C(=O)c3ccco3)CC2)c(Cl)c1)c1cc2ccccc2o1 was read as Apoferritin bind inactive, mIDH1 inhibitor inactive, A549 tox inconclusive, Nrf2 ARE act inactive, Giardia kill inactive and Nrf2 inh 18.4µM.
COc1ccc(Cl)cc1NC(=O)c1cnccn1 was read as Apoferritin bind inactive, mIDH1 inhibitor inactive, A549 tox inactive, Nrf2 ARE act 13µM, Giardia kill inactive and Nrf2 inh inactive.
For CC(=O)c1c(C)oc2ccc(NS(=O)(=O)c3ccc(C)cc3)cc12 the results were Apoferritin bind inactive, mIDH1 inhibitor inactive, A549 tox inactive, Nrf2 ARE act inactive, Giardia kill inactive and Nrf2 inh inactive.
Cc1ccc(NC(=O)c2cc(CC(C)C)nc3ccccc23)cc1 was read as Apoferritin bind inactive, mIDH1 inhibitor inactive, A549 tox inactive, Nrf2 ARE act inactive, Giardia kill inactive and Nrf2 inh 5.8µM.

Screening data as filed in PubChem.
